# In PubChem BioAssay (NCATS):
# Several values for one entry are separate records, joined by “and”; a condition that tells them apart may be missing. Identical values can stand only once. Inconclusive results are not listed. Entries that show only a call come without a potency. Some structures have more than one record in an assay (separate samples or runs), and their calls can disagree. Activity calls are given as the source filed them. The call rests on the fitted dose curve; in most records, active means well fitted curve in the direction sought with a large enough effect; inconclusive means small, poorly fitted or top-dose-only effect, or another doubt; inactive means no such curve, though single readings can be large; an effect the other way counts as inactive or inconclusive.
# Tests used:
# [1] = target: Alpha-galactosidase (Coffea arabica) (UniProt Q42656); assay: Counterscreen for Glucocerebrosidase Inhibitors: qHTS Assay for Coffee Bean alpha-Galactosidase at pH 4.5 (AID 957); further: series mostly up to about 77 µM
# Outline: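 Green coffee bean enzyme (2 nM final) was incubated with compounds (0.7 nM to 77 uM) and 4-methylumbelliferyl alpha-D-galactopyranoside (80 uM final) in 50 mM citric acid, 0.005% Tween-20, pH 4.5, 20 min at room temperature; AC50 from Hill fits.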
# [2] = Cell Viability - LYMP1-003 - Assay at 24 hr (AID 963); further: potency means the concentration at half of the fitted maximal effect
# Outline: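 Human lymphoblastoid LYMP1-003 cells (2500/well) were rested 5 hr at 37 C, then exposed to compounds in complete medium for 24 hr at 37 C. Cellular ATP was quantified by CellTiter-Glo luminescence, and AC50 values came from Hill fits of concentration-response data.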
# [3] = Cell Viability - LYMP1-003 - Assay at 40 hr (AID 964); further: nearly all actives have a fitted effect of over 60% in size; further: potency means the concentration at half of the fitted maximal effect
# Outline: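 Human lymphoblastoid LYMP1-003 cells, 2500/well in complete medium, rested 5 hr at 37 C, then exposed to compounds for 40 hr at 37 C. Viability read as intracellular ATP by CellTiter-Glo luminescence; AC50 from Hill fits of concentration-response data.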
# [4] = Cell Viability - LYMP2-003 (AID 965);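 further: cells exposed to compounds for 24 h before reading; nearly all actives have a fitted effect of over 50% in size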; further: potency means the concentration at half of the fitted maximal effect
# Outline: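 Human lymphoblastoid cells (2500/well) were pre-incubated 5 hr at 37 C, then exposed to compounds over a concentration range for 24 hr at 37 C. Intracellular ATP was read by CellTiter-Glo luminescence; AC50 came from Hill-equation fits.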
# [5] = Cell Viability - LYMP2-009 (AID 968); further: nearly all actives have a fitted effect of over 55% in size; further: potency means the concentration at half of the fitted maximal effect
# [6] = Cell Viability - LYMP2-011 (AID 969); further: nearly all actives have a fitted effect of over 60% in size; further: potency means the concentration at half of the fitted maximal effect
# Outline: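 Human lymphoblastoid cells (2500/well) were plated in complete medium, preincubated 5 hr at 37 C, then exposed to compounds for 24 hr at 37 C. Intracellular ATP was read by CellTiter-Glo luminescence, and AC50 came from Hill-equation concentration-response fits.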
# [7] = target: Pyruvate kinase PKM (Homo sapiens) (UniProt P14618); assay: qHTS Assay for Inhibitors of Human Muscle Pyruvate Kinase (AID 958)
# Outline: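 PKM2, human, >95% pure, 0.1 nM; PEP 0.5 mM (Km), ADP 0.1 mM; 50 mM imidazole pH 7.2, 50 mM KCl, 0.01% Tween 20, 0.05% BSA; 1 h RT; luciferase luminescence readout.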
# [8] = target: Pyruvate kinase (Leishmania mexicana) (UniProt Q27686); assay: qHTS Validation Assay for Activators of Leishmania Mexicana Pyruvate Kinase (AID 959)
# Description: NIH Molecular Libraries Screening Centers Network [MLSCN]
# NIH Chemical Genomics Center [NCGC]
# PI names: Malcom Walkinshaw, Hugh Morgan and Linda Gilmore
# University of Edinburgh, Edinburgh, UK
# Species of Leishmania are responsible for a wide spectrum of diseases throughout the tropics and subtropics, ranging from self-healing ulcers to highly disfiguring lesions and serious, often lethal visceral diseases, such as kala-azar. In Leishmania spp. it has been shown that both sugar uptake and gluconeogenesis are necessary to synthesize sufficient hexose-phosphate required for the production of glycoconjugates and the intracellular polysaccharide mannan which are essential for both replication and virulence of the parasites. Therefore, most of the enzymes participating in glycolysis and gluconeogenesis are expected to be essential (Naderer et al., 2006). The assay described here targets pyruvate kinase from Leishmania mexicania (LmPYK) that was obtained as a highly purified preparation from the University of Edinburgh (E451W mutant was provided). A 1536 well assay protocol was set up and validated by screening the LOPAC library in triplicate as an eight point concentration-titration series using the qHTS platform developed at the NCGC.
# NCGC Assay Protocol Summary:
# Three uL of substrate mix (final concentrations, 50 mM imidazole pH 7.2, 50 mM KCl, 7 mM MgCl2, 0.5 mM PEP, 0.1 mM ADP, 0.01% Tween 20, 0.05% BSA) was dispensed into white solid medium binding Greiner 1536 well plates. 23 nL of compound were delivered by a pin tool and 1 uL of enzyme mix (final concentration, 0.2 nM LmPYK, 50 mM imidazole pH 7.2, 0.05% BSA) was added. Plates were covered with stainless steel gasket-lined lids and incubated at room temperature for 1 hour. Two uL of detection and kinase stop mix (PKLight, Lonza) was added, and luminescence read by a ViewLux (Perkin Elmer) at 2 second exposure/plate using 2x binning. […]
# [9] = MultiTox-Fluor Cytotoxicity Assay - LYMP1-002 - Dead Cells (AID 960); further: nearly all actives have a fitted effect of over 60% in size
# Outline: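 Human lymphoblastoid cells (LYMP1-002), 2500/well in complete medium, were exposed to compounds for 16 hr at 37 C. Dead-cell protease activity was read as bis-AAF-R110 fluorescence (Ex/Em 485/520), normalized to DMSO and 15 uM tetraoctylammonium bromide; AC50 from Hill fits.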
# [10] = Cell Viability - LYMP2-004 (AID 966); further: nearly all actives have a fitted effect of over 65% in size; further: potency means the concentration at half of the fitted maximal effect
# Outline: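 Human lymphoblastoid cells (2500/well) in complete medium were treated with compounds for 24 hr at 37 C, then intracellular ATP was measured by CellTiter-Glo luminescence. AC50 values came from Hill-equation fits of concentration-response data.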
# Chain of Pyruvate kinase PKM (Homo sapiens) (P14618 whole entry, looked up): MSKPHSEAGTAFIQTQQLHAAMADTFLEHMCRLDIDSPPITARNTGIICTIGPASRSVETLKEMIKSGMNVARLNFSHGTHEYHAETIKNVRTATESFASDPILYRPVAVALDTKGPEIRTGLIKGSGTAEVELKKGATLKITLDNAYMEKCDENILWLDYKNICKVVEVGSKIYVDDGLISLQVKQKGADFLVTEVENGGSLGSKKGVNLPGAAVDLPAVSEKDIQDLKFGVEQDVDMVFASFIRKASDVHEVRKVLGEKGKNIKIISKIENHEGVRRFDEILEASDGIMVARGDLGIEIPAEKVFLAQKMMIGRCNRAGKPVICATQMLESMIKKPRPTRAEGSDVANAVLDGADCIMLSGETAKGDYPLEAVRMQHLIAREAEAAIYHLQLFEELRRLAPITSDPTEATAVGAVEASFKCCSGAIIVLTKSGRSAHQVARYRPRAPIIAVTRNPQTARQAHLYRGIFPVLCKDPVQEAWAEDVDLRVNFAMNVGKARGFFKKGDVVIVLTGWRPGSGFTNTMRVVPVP
# Chain of Pyruvate kinase (Leishmania mexicana) (Q27686 2-499 E452W): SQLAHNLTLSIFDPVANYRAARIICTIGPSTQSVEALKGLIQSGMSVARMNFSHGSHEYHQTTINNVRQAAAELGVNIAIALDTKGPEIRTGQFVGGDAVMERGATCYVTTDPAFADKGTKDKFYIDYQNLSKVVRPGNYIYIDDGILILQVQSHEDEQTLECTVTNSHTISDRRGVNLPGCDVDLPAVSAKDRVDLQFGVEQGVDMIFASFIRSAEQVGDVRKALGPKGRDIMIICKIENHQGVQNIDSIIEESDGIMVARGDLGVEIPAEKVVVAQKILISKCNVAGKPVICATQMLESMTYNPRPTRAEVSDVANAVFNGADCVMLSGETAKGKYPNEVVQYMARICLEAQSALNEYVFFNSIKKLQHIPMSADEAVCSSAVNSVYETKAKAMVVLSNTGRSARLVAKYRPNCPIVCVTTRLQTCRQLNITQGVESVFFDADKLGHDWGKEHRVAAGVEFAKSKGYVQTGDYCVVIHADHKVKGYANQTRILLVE
# Chain of Alpha-galactosidase (Coffea arabica) (Q42656 whole entry, looked up): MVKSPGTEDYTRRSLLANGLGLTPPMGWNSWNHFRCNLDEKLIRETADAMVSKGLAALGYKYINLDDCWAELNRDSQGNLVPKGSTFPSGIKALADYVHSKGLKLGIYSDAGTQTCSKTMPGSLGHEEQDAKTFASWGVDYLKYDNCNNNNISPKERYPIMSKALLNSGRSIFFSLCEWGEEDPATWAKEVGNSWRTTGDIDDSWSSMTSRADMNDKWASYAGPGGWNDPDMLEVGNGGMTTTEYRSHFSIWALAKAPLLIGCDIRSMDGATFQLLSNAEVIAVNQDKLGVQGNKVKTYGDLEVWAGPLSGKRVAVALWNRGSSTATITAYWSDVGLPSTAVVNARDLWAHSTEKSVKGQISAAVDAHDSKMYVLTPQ
structure (smiles),measurement,setting,value
N#CCCN,outcome,[1],inactive
O=C1C=CC(=O)C=C1,outcome,[1],inactive
same,Potency,[2],inactive
same,Potency,[3],inactive
same,Potency,[4],inactive
same,Potency,[5],50.1 µM (active)
same,Potency,[6],50.1 µM (active)
Clc1cc(I)cc(Cl)c1NC1=NCCN1,outcome,[1],inactive
COc1ccc2[nH]c3c(c2c1)CCNC3,outcome,[1],inactive
CN(N=O)c1cc(O)ccc1O,outcome,[1],inactive
same,Potency,[7],inactive
same,Potency,[8],3.16 µM (active)
C[C@@H]1O[C@H](C[N+](C)(C)C)CS1,outcome,[1],inactive
CCCN(CCC)CCc1c[nH]c2ccc(C(N)=O)cc12,outcome,[1],inactive
NCCc1c[nH]c2ccc(C(N)=O)cc12,outcome,[1],inactive
Clc1ccc(N2C[C@H]3CC[C@@H](C2)N3)nn1,outcome,[1],inactive
NCCc1ccc(S(=O)(=O)F)cc1,outcome,[1],inactive
CC(=O)NBr,outcome,[1],inactive
OCc1cnc[nH]1,outcome,[1],inactive
CN1CCC(c2c[nH]c3ccc(O)cc23)CC1,outcome,[1],inactive
CN1CCc2cc(O)cc3c2[C@H]1Cc1ccc(O)c(O)c1-3,outcome,[1],inactive
same,Potency,[7],inactive
C[N+]1(C)[C@@H]2CC[C@H]1CC(OC(=O)c1c[nH]c3ccccc13)C2 (stereo not given in full),outcome,[1],inactive
c1ccc2c(c1)[I+]c1ccccc1-2,outcome,[1],inactive
NCCCP(=O)(O)O,outcome,[1],inactive
N[C@@H](Cn1oc(=O)[nH]c1=O)C(=O)O,outcome,[1],inactive
CCCn1c(=O)c2[nH]c(C3CCCC3)nc2n(CCCOC(=O)c2ccc(S(=O)(=O)F)cc2)c1=O,outcome,[1],inactive
NC(=O)COc1c(F)cc(SCCNS(=O)(=O)c2ccccc2)cc1F,outcome,[1],inactive
NNC(N)=O,outcome,[1],inactive
same,Potency,[9],inactive
same,Potency,[2],inactive
same,Potency,[3],inactive
same,Potency,[4],inactive
same,Potency,[10],inactive
same,Potency,[5],inactive
same,Potency,[6],inactive
CCCN(CCC)CCc1ccc(O)c(O)c1,outcome,[1],inactive
Cc1c2ccncc2c(C)c2c1[nH]c1ccccc12,outcome,[1],inactive
CCCN1CCc2cc(O)cc3c2[C@H]1Cc1ccc(O)c(O)c1-3,outcome,[1],inactive
O=C(O)c1cc[c]([Hg][Cl])cc1,outcome,[1],inactive
same,Potency,[7],2.51 µM (active)
same,Potency,[8],inactive
NC(=O)c1cc(N2CC2)c([N+](=O)[O-])cc1[N+](=O)[O-],outcome,[1],inactive
CN(N=O)c1ccc(O)c(O)c1,outcome,[1],inactive
same,Potency,[7],inactive
N#CC(C#N)=Cc1cc(O)c(O)c(O)c1,outcome,[1],inactive
CC(C)(C)c1cc(C=C(C#N)C#N)cc(C(C)(C)C)c1O,outcome,[1],inactive
CCS(=O)(=O)Nc1cccc(C(=C2CCCCC2)c2cnc[nH]2)c1,outcome,[1],inactive
O=C/C=C/c1ccccc1,Potency,[9],inactive
same,Potency,[2],inactive
same,Potency,[3],inactive
same,Potency,[4],inactive
same,Potency,[10],inactive
same,Potency,[5],inactive
same,Potency,[6],inactive
O=C1CCO1,Potency,[9],inactive
same,Potency,[2],inactive
same,Potency,[3],inactive
same,Potency,[4],inactive
same,Potency,[10],inactive
same,Potency,[5],inactive
same,Potency,[6],inactive
ClC(Cl)(Cl)Cl,Potency,[9],inactive
same,Potency,[2],inactive
same,Potency,[3],inactive
same,Potency,[4],inactive
same,Potency,[10],inactive
same,Potency,[5],inactive
same,Potency,[6],inactive
O=c1c2ccccc2[se]n1-c1ccccc1,Potency,[7],10 µM (active)
same,Potency,[8],inactive
[O]=[Cr](=[O])([OH])[O][Cr](=[O])(=[O])[OH],Potency,[9],inactive
same,Potency,[2],inactive and 39.8 µM (active)
same,Potency,[3],inactive and 39.8 µM (active) and 25.1 µM (active)
same,Potency,[4],12.6 µM (active) and 20 µM (active) and 7.94 µM (active)
same,Potency,[10],10 µM (active) and 15.8 µM (active) and 6.31 µM (active)
same,Potency,[5],10 µM (active) and 6.31 µM (active)
same,Potency,[6],10 µM (active) and 12.6 µM (active) and 7.94 µM (active)
O=C(O)C(Cl)(Cl)Cl,Potency,[9],inactive
same,Potency,[2],inactive
same,Potency,[3],inactive
same,Potency,[4],inactive
same,Potency,[10],inactive
same,Potency,[5],inactive
same,Potency,[6],inactive
CC(C)Nc1ccc(Nc2ccccc2)cc1,Potency,[2],50.1 µM (active)
same,Potency,[3],31.6 µM (active)
same,Potency,[4],39.8 µM (active)
same,Potency,[10],39.8 µM (active)
same,Potency,[5],31.6 µM (active)
same,Potency,[6],31.6 µM (active)
CCOC(=O)c1ccccc1C(=O)OCC,Potency,[9],inactive
same,Potency,[2],inactive
same,Potency,[3],inactive
same,Potency,[4],inactive
same,Potency,[10],inactive
same,Potency,[5],inactive
same,Potency,[6],inactive
Oc1cc(Cl)c(Cl)cc1Cl,Potency,[9],inactive
same,Potency,[2],inactive
same,Potency,[3],inactive
same,Potency,[4],inactive
same,Potency,[10],inactive
same,Potency,[5],inactive
same,Potency,[6],inactive
O=[N+]([O-])c1ccc(F)c([N+](=O)[O-])c1,Potency,[9],inactive
same,Potency,[2],inactive
same,Potency,[3],inactive
same,Potency,[4],inactive
same,Potency,[10],inactive
same,Potency,[5],inactive
C[C@H]1CCC[C@H](O)CCCCCc2cc(O)cc(O)c2C(=O)O1,Potency,[9],inactive
same,Potency,[2],inactive
same,Potency,[3],inactive
same,Potency,[4],inactive
same,Potency,[10],inactive
same,Potency,[5],inactive
same,Potency,[6],inactive
CCCCCl,Potency,[9],inactive
same,Potency,[2],inactive
same,Potency,[3],inactive
same,Potency,[4],inactive
same,Potency,[10],inactive
same,Potency,[5],inactive
same,Potency,[6],inactive
